Out of some 69,000 compounds screened, about 8,600 (12%) showed an effect of 50% or more. What follows is part of a selection rich in strong results, with near analogues and random picks from the rest.
Test system: Plasmodium berghei
Assay: Screen against P. berghei liver stage (PbLuc), transformed with Luciferase, at 10uM
Assay type: functional, HepG2
Details: tested at 10 uM

Row | Structure (SMILES) | INHIBITION [%]
1 | Cc1ccc(CCNC(=O)N2CCC(Cc3cnn(C)c3)C2)cn1 (stereo not given) | -3.58
2 | CCCN(CCO)C(=O)C1CCC(=O)N(CCc2ccc(Cl)cc2)C1 (stereo not given) | -39.9
3 | COC(C)(C)C(=O)NCC1CCN(Cc2cc3ccccc3[nH]2)C1 (stereo not given) | 40.8
4 | CCN(C)c1ncnc2c1CCN(C(=O)COC)CC2 | -12.1
5 | NC(=O)NC(=O)CCN(Cc1ccccc1)CC1CCOCC1 | 6.23
6 | COCCN1CCC(CNc2nc3ccccc3o2)CC1 | 61
7 | COc1ccc(C(C)=O)cc1CN1CCn2cccc2C1C (stereo not given) | 58.5
8 | CN(C)C[C@H]1C[C@@H]2CN(C(=O)c3ccco3)C[C@@H]2O1 | 42.3
9 | CCC1COCCN1C(=O)NCc1cccc(-c2cnn(C)c2)c1 (stereo not given) | 21.2
10 | O=C(NCc1ccccn1)C1=NN(c2ccccc2)C(=O)CN1 | -170
11 | O=C(NCC1CC1)C1=NOC2(CCN(Cc3ccsc3)C2)C1 (stereo not given) | 38.5
12 | NC(=O)c1cc(C2CCCN(CCOc3cccc(F)c3)C2)n[nH]1 (stereo not given) | 43.48
13 | Cc1ccc(-c2cc(C(=O)O)sn2)cc1 | -21.9
14 | O=c1[nH]c(N2CCCCC2)nc2nccc(-c3ccc4c(c3)OCO4)c12 | -5.59
15 | CCn1nc(C)c2nnn(CC(=O)Nc3cccc(F)c3)c(=O)c21 | 15.9
16 | O=C(NC1CCN(c2ccc(-c3ccccc3F)nn2)C1)c1ccc[nH]1 (stereo not given) | 12.4
17 | COc1ccc(-c2cc[nH]n2)cc1CNC1CCCC1 | 72.1
18 | CC1(c2nccs2)CCN(C(=O)CCN2CCOCC2)CC1 | 23.3
19 | C=Cc1ccc(CN2C(=O)C3(CCNCC3)Nc3ccccc32)cc1 | 87.8
20 | O=C(Cc1ccc(F)cc1)NCCNS(=O)(=O)C1CCCC1 | 54.9
21 | CO[C@@H]1CCN(Cc2cnn(C)c2)[C@@H]2CN(Cc3ccco3)C[C@@H]21 | 7.11
22 | COc1ccc2c(C)c(C(=O)NC3CCOCC3)oc2c1 | -104
23 | Cc1cc(C(=O)N2CCCN(Cc3nccn3C)CC2)no1 | 22.3
24 | Cc1cnc(CN(C)C2CCN(Cc3nccn3C)C2)o1 (stereo not given) | 13.3
25 | c1ccc(O[C@H]2CO[C@@]3(CCCN(Cc4nccs4)C3)C2)nc1 | 49.7
26 | O=C(Nc1cccnc1N1CCSCC1)c1cc2c(s1)CCCCC2 | 19.8
27 | CCc1cc(=O)n(CC(=O)N2CCCCC2)c(-c2cccc(F)c2)n1 | 44.1

Row | Structure (SMILES) | INHIBITION [%]
28 | Cc1ccnc(NC(=O)c2ccc(-n3ncc(C#N)c3N)cc2)c1 | 68.8
29 | CN(C)CC(=O)N1CCC2(CC(=O)N(c3cccc(C#N)c3)C2)C1 (stereo not given) | 53.5
30 | O=C(NC1CC1)C1=CC2(CCN(CCO)CC2)c2ccccc21 | 28.4
31 | CC(C)c1nn(C)c(N(C)C)c1CNC1CCOc2ccccc21 (stereo not given) | 12.2
32 | Cn1cccc1C(=O)N1CCCCC12CC(=O)N(c1cccnc1)C2 (stereo not given) | -80.2
33 | COc1c(C2CCCN2C(=O)c2csc(C3CC3)n2)c(C)nn1C (stereo not given) | -21.5
34 | COc1ccccc1OCC(=O)NS(=O)(=O)c1ccc(Cl)cc1F | 29.5
35 | CCN1CCN(C(=O)c2ccc(Cn3ccccc3=O)o2)CC1 | 39.6
36 | CCc1nnc(Nc2cc(C)nc(C3CCN(c4ncccn4)C3)n2)s1 (stereo not given) | -11.4
37 | Cc1ccc(C)c(OCC(O)CN(C)CC(=O)Nc2cc(C)on2)c1 (stereo not given) | 84.3
38 | Cc1nc(C)n(C2CCCN(C(=O)c3csc(C)n3)C2)n1 (stereo not given) | 14.4
39 | O=C1CCC2(CCN(Cc3nccs3)CC2)CN1CCCO | -47.8
40 | NC(=O)c1ccc(OCCCN2CCC3(CC2)OCCCC3O)cc1 (stereo not given) | 47.6
41 | O=C(Cc1ccc(F)cc1)N1CCN(CC(O)c2ccccc2)CC1 (stereo not given) | 29.7
42 | O=C(Nc1cccs1)NC(CCCO)c1ccccc1 (stereo not given) | 24.3
43 | CC(C)NC(=O)c1cc2c(s1)CCN2c1ncccn1 | -21.3
44 | CCC(=O)N1CCCN(Cn2nc(C)c(Br)c2C)CC1 | 56.1
45 | Cc1oc(-c2ccsc2)nc1CC(=O)NCCCS(C)(=O)=O | 5.05
46 | Cc1ccc(NC(=O)Cn2ncc(SCC(N)=O)c(Cl)c2=O)c(F)c1 | 64.5
47 | Cc1cc2ncn(C[C@]3(O)CCCN4CCCC[C@@H]43)c2cc1C | 49.4
48 | c1ccc(Cc2noc(-c3ccc(NCC4CCCOC4)nc3)n2)cc1 (stereo not given) | 18.8
49 | CC(C)C[C@H](N)COc1cccc(F)c1Oc1ccccc1 | 48
50 | COc1ccc(C2=NOC(C(=O)N3CCCc4ccccc43)C2)cc1 (stereo not given) | -20.6
51 | COc1ccc(-n2cc3[nH]c(=O)[nH]n3c2=O)cc1 | 3.68
52 | CC(=O)N1N=C(c2cccs2)OC1C(=O)NCCc1cccc(Cl)c1 (stereo not given) | 25.3
53 | Cn1ccnc1CN1CCCCC1Cn1cccn1 (stereo not given) | 59.7
54 | COCC(=O)N1CCC2(CC1)CC(N1CCN(C)CC1)CO2 (stereo not given) | 39.3

Row | Structure (SMILES) | INHIBITION [%]
55 | c1cnnc(N[C@@H]2CC[C@@H]3CN(Cc4ccc5[nH]ccc5c4)C[C@@H]32)c1 | 27.2
56 | CCc1ncnc(N2CCCC(c3cc(C(N)=O)[nH]n3)C2)c1F (stereo not given) | -24
57 | CCn1cc(NC(=O)C2CCN(CC(=O)NCC(C)C)CC2)cn1 | 37.4
58 | c1cc(-c2nnc([C@H]3CCN(C4CCCCC4)C3)o2)ccn1 | -5.77
59 | O=C(Cc1cccs1)N1CCn2cc(Cn3cccn3)nc2C1 | -2.72
60 | Cn1ccc(C(=O)NC2CCC23CCN(Cc2cnn(C)c2)CC3)c1 (stereo not given) | -28.7
61 | CS(=O)(=O)N1CCC2(CCN(C(=O)c3cccs3)CC2)CC1 | 32.1
62 | CC(C)c1ccccc1NC(=O)N1C[C@H]2CC[C@@H](C1)N(C)C2=O | -14.5
63 | Nc1cc(-c2cncnc2C2CCN(C(=O)c3ccccc3)C2)ccn1 (stereo not given) | 3.48
64 | CC(=O)Nc1ccc(CN(C)Cc2snnc2C)cc1 | 34.6
65 | COCCN(CCOC)C(=O)NC1CCCCC1 | 50.8
66 | CCOc1ccc(C(F)(F)F)cc1NCc1cc(C)on1 | 64.7
67 | C1CN(c2nc3c(c(NC4CC4)n2)CN(CC2CCOC2)CC3)CCO1 (stereo not given) | -39.4
68 | Cc1nc(N2CCCC2)nc2c1CN(C(=O)NC(C)C)CC2 | -9.74
69 | CCC[C@H]1CN(S(C)(=O)=O)C[C@@H]1NC(=O)c1ccc(COC)cc1 | 23.9
70 | CC(C)(C)C(=O)N1CCC(c2nc(O)cc(-c3ccncc3)n2)CC1 | 11.1
71 | CN(C)c1cc(C(=O)N2CCCN(Cc3cscn3)CC2)ccn1 | 20.1
72 | CCC(CN1CCCC1)n1cncc1-c1cnn(Cc2ccccc2)c1 (stereo not given) | 3.5
73 | CCOc1ccc(C(=O)NCc2ccnc(N3CCCC3)c2)cn1 | 70.5
74 | CC(C)n1[nH]c(=O)c2c1NC(=O)CC2C1CCCCC1 (stereo not given) | -25.6
75 | CCN(Cc1ccco1)C(C)c1nc(C(C)C)no1 (stereo not given) | -165
76 | Cc1occc1C(=O)NCC(=O)NCCCOc1ccc(F)cc1 | 54.5
77 | COCCN1CCC(NCc2ccc(Cl)cc2)C1 (stereo not given) | 23.4
78 | C=C(C)CN1CCC(C(=O)c2cc(F)ccc2F)CC1 | 5.03
79 | COc1ccc(C(=O)NC2CC2)c(OC2CCN(C3CCC3)CC2)c1 | 29.4
80 | COCCN1CCN(C(C)C(=O)Nc2ccnn2C(C)C)CC1 (stereo not given) | 11.8
81 | O=C(NCC(F)(F)F)C1CSCN1S(=O)(=O)c1cccc(F)c1 (stereo not given) | -16.6

Row | Structure (SMILES) | INHIBITION [%]
82 | COc1ccc(-c2csc3c2c(N)nc(=O)n3CCN(C)C)cc1 | 50.8
83 | Cc1cnn(CC2CCCCN2C(=O)c2cc(Cl)c[nH]2)c1 (stereo not given) | 40.3
84 | O=C(NC1CC1)C1[C@H]2CN(Cc3ccc(-c4cc[nH]n4)s3)C[C@@H]12 (stereo not given in full) | 33.3
85 | Cc1cccc(COC[C@]23COC[C@H]2CN(C(=O)c2ccsc2)C3)n1 | -29.9
86 | Cc1nn(C)c(C)c1C1COCCN1C(=O)c1cc(F)ccc1F (stereo not given) | -2.19
87 | Cc1ccc(-c2cc(C3CCNCC3)nc(C)n2)cc1 | 6.26
88 | COC(=O)C1=NOC(Cc2cc(OC)c3c(c2)OCO3)C1 (stereo not given) | 10.7
89 | Cc1cnc(C(=O)N2CCN(Cc3csc(C)n3)CC2)cn1 | -26.1
90 | CCc1cc(OC)c(OC)cc1C(=O)Nc1cccnc1 | 22.6
91 | CC1=N[C@@]2(CC[C@@H]3CN(Cc4cccc(Cl)c4)C[C@@H]32)C(=O)N1CC1CC1 | 14.9
92 | O=C(CCN1CCCC1)N1CC[C@@H](c2ccc3ccccc3c2)[C@H](O)C1 | 52.2
93 | Cc1cccc(Nc2cc(C)nc(C3CCN(C(C)C)C3)n2)n1 (stereo not given) | 60.9
94 | CN(Cc1cnc(N)nc1)C(=O)c1coc(COc2cccc(F)c2)n1 | 0.546
95 | Cc1nc(CN2CCC(c3cc(N4CCCC4)ncn3)CC2)cs1 | -37.9
96 | CN(C)C(=O)CN1CCCC1c1nc(N)ncc1-c1ccc(F)cc1 (stereo not given) | 34
97 | CC1CCC(n2cc3nc(N)[nH]cc-3c2=O)CC1 (stereo not given) | -8.9
98 | O=C(C1CCCN(CCc2ccc3c(c2)CCO3)C1)N1CCCC1 (stereo not given) | 6.11
99 | O=C1CCN(C(=O)NCCc2c[nH]c3ccc(Cl)cc23)CCN1 | 1.56
100 | CN(C)C(=O)Cc1ccc(NC(=O)c2cn(C)nn2)cc1 | 20
101 | O=C(c1cc2c([nH]c1=O)CCC2)N1CCCCC1c1cccc(F)c1 (stereo not given) | 54.7
102 | NC1CC(C(F)(F)F)=NC=C1c1ccc(Cl)cc1 (stereo not given) | 59
103 | CN(C)C(=O)[C@@H]1CCO[C@@H]2CCN(CCc3ccccc3)C[C@@H]21 | 28.5
104 | CN(C)c1ncc(-c2ccc(C(N)=O)cc2)c(C2CNCCO2)n1 (stereo not given) | -28.9
105 | CCOc1cncc(NCCc2nnc3ccccn23)n1 | 43.4
